Structures are written as SMILES. Active and inactive are the calls of the source.

One test deals with Albumin (Bos taurus) (UniProt P02769). Briefly: compounds binding labelled BSA control protein – biochemical, small-molecule microarray, Alexa647 label, 635/667 nm fluorescence, artefact control for SMM control protein annotation, profiling panel (AID 1118).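 Further: score merges 667 nm emission intensity and signal-to-noise per printed compound spot.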 The following applies: BSA-A647 binding, fluorescence 635 nm, higher = more signal.
Albumin (Bos taurus), sequence (P02769 whole entry, looked up): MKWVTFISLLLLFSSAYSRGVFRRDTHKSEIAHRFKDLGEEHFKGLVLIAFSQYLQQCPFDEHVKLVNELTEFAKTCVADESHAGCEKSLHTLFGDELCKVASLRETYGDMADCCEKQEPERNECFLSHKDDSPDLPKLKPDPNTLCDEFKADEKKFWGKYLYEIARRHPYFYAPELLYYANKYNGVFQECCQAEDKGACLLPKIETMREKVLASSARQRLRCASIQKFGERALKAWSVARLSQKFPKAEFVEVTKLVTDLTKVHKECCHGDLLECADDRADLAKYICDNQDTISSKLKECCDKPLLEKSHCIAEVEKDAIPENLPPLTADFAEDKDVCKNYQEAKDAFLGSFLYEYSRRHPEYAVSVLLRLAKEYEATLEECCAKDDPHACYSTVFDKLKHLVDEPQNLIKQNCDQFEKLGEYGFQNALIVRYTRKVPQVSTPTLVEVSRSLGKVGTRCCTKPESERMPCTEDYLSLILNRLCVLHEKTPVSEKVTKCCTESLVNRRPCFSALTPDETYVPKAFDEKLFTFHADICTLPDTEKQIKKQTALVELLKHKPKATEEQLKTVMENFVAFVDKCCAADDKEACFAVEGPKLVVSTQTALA
Test [1] can be described thus: probe aXIP binding to arrayed compounds – biochemical, NeuroSMM set, 635/667 nm fluorescence, primary screen (AID 1119).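 Further: probe is the protein aXip251-270 applied at 1 µg/mL to compound-printed slides; binding of probe to printed compounds measured as 667 nm fluorescence plus signal to noise.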 Particulars: small-molecule microarray, higher = more signal, called active from +8 up or from −8 down.
A short description of test [2]: probe aNOTCH3 binding on compound microarray – biochemical, small-molecule microarray, 635/667 nm fluorescence, primary screen (AID 1120).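 Further: probe is a biotin-tagged antibody raised against NOTCH3 rather than NOTCH3 protein; score merges spot fluorescence near 667 nm with spot signal to noise.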 Particulars: higher = more signal.
The nature of test [3]: probe aNOTCH2 binding on compound microarray – biochemical, small-molecule microarray, 635/667 nm fluorescence, primary screen (AID 1121).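 Further: score merges feature fluorescence read at 667 nm with its signal to noise.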 Particulars: higher = more signal.
Test [4] addresses Carbonic anhydrase 2 (Homo sapiens) (UniProt P00918). Briefly: compounds binding carbonic anhydrase 2 – biochemical, small-molecule microarray, Alexa647-labelled CAII, profiling panel (AID 1122). Particulars: CAII-A647 binding fluorescence, higher = more signal.
The nature of test [5]: COS7 lysate on small-molecule microarray, probe aHis, 635 nm (AID 1123).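 Further: z-score combines 667nm fluorescence intensity with signal-to-noise per printed compound spot.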 Particulars: COS7 cell lysate, fluorescence, higher = more signal.
A short description of test [6]: probe aLAP1 signal on lysate-treated microarray – cell lysate, small-molecule microarray, COS7 lysate, primary screen (AID 1124).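 Further: lysate comes from COS7 cells expressing LAP1 and is applied at 0.3 µg/mL; score merges spot fluorescence near 667 nm with signal-to-noise over triplicate slides.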 Particulars: probe aLAP1, fluorescence, higher = more signal.
For the next test, the system named is Sam68 (KHDRBS1). In words: compounds binding KHDRBS1 protein – biochemical, small-molecule microarray, 635 nm fluorescence, primary screen (AID 1125).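 Further: score merges 667 nm channel intensity with signal to noise over triplicate slides.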 Particulars: higher = more signal.
Test [7] concerns Chordin-like protein 2 (CHRDL2). Briefly: compounds binding chordin-like 2 – biochemical, small-molecule microarray, 635 nm fluorescence, primary screen (AID 1126).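 Further: printed compound slides probed with Chrdl2 protein at 4 µg/mL for 1 h at 4 C; score merges 667 nm emission intensity with signal to noise over three replicate slides.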 The following applies: fluorescence 635 nm, higher = more signal.
In test [8] the target is Concanavalin-A (Canavalia ensiformis) (UniProt P02866). In words: compounds binding concanavalin A lectin – biochemical, small-molecule microarray, Alexa647 label, 635 nm, artefact control for SMM control protein annotation, primary screen (AID 1127).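 Further: z combines 667 nm emission intensity with signal-to-noise across three replicate slides.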 The following applies: ConA-A647 binding fluorescence, higher = more signal.
Concanavalin-A (Canavalia ensiformis), sequence (P02866 whole entry, looked up): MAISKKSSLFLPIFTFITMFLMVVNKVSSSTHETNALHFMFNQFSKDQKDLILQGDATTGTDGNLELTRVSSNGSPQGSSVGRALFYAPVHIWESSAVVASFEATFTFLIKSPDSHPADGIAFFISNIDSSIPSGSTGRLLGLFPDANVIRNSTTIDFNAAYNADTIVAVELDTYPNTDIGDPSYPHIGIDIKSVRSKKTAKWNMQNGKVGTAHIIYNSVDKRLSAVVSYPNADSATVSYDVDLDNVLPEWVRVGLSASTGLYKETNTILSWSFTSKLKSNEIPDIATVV
Test [9] is described as follows: compounds binding Alexa647 anti-His antibody – biochemical, small-molecule microarray, 635 nm fluorescence, artefact control for SMM control protein annotation, primary screen (AID 1128).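 Further: score merges feature fluorescence with signal-to-noise for each printed compound spot.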 The following applies: higher = more signal.
Test [10] concerns Human papillomavirus type 1a E7 protein (residues 1-88). In words: HPV1a E7 small-molecule binders, primary screen, biochemical, small-molecule microarray, residues 1-88, 635 nm (AID 1129). Particulars: small-molecule microarray binding, fluorescence 635 nm; higher = more signal.
In test [11] the target is Focal adhesion kinase 1 (Homo sapiens) (UniProt Q05397). In words: PTK2 protein binding on printed compound slides – biochemical, small-molecule microarray, 635/667 nm fluorescence, BSA, DTT, primary screen (AID 1130).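 Further: composite of spot emission at 667 nm and signal to noise over triplicate slides.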 Particulars: 635 nm fluorescence, higher = more signal.
Focal adhesion kinase 1 (Homo sapiens), sequence (Q05397 whole entry, looked up): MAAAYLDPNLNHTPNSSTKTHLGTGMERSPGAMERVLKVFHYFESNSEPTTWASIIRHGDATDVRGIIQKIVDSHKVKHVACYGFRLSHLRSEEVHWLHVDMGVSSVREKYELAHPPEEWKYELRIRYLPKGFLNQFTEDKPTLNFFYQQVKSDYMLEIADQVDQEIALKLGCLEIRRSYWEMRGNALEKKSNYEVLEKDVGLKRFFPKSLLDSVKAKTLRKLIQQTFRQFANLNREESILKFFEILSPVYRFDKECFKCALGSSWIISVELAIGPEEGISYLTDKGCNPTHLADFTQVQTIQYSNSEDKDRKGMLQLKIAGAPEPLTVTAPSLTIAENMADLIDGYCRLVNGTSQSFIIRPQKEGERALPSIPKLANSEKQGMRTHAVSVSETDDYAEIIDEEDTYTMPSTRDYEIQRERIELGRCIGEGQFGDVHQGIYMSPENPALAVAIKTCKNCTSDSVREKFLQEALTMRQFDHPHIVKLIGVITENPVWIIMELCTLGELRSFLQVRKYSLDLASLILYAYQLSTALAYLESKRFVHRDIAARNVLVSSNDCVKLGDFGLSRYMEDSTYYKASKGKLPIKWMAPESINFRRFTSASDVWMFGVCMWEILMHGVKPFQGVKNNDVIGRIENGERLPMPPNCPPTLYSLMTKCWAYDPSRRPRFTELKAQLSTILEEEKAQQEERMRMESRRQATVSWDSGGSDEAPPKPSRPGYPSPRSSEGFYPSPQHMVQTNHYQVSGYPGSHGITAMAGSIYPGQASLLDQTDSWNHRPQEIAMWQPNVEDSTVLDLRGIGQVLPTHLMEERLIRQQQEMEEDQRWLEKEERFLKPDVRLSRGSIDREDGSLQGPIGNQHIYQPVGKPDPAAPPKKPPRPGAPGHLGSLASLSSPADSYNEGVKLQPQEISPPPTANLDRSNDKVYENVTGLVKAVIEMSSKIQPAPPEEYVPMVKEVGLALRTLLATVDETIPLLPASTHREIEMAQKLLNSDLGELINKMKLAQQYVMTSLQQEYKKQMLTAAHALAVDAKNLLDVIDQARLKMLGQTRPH
The test system of test [12] is Fibrinogen (Alexa647-labelled). In words: Alexa647-fibrinogen binding to printed small molecules – biochemical, small-molecule microarray, 635/667 nm fluorescence, artefact control for SMM control-protein annotation, profiling panel (AID 1131).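 Further: z-score merges 667 nm fluorescence with per-spot signal-to-noise over triplicate slides.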 The following applies: fibrinogen-A647 binding fluorescence, higher = more signal.
Test [13] concerns the target Follistatin (Homo sapiens) (UniProt P19883). Briefly: FST protein binding to printed compounds – biochemical, small-molecule microarray, 635/667 nm fluorescence, primary screen (AID 1132). Particulars: 635 nm fluorescence, higher = more signal.
For test [14], the target named is Fibroblast growth factor 2 (Homo sapiens) (UniProt P09038). Briefly: basic fibroblast growth factor binding to printed compounds – biochemical, small-molecule microarray, 635/667 nm fluorescence, primary screen (AID 1133). The following applies: FGF2, fluorescence 635/667, higher = more signal.
Fibroblast growth factor 2 (Homo sapiens), sequence (P09038 whole entry, looked up): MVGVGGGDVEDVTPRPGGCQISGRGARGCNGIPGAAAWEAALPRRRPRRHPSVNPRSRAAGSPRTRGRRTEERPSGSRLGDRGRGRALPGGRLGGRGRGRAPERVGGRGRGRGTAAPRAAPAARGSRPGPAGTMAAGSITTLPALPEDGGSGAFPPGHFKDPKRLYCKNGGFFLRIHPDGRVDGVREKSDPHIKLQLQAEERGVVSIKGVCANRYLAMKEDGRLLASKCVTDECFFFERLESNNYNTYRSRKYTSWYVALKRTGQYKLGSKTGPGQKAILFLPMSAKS
Test [15] can be described thus: JC-1 mitochondrial potential readout, lung cancer cells – cell-based, A549, JC-1 fluorescence, basal, 24 h, 100 nL, profiling panel (AID 1138).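 Further: A549 lung adenocarcinoma cells under basal conditions with no added stimulus; test concentration not given here.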 Particulars: higher = more signal.
In the next test the test system is Lefty1. Briefly: Lefty1 protein binding to printed compounds – biochemical, small-molecule microarray, 635/667 nm fluorescence, primary screen (AID 1139). Particulars: fluorescence 635/667, higher = more signal.
Test [16] deals with wheat germ agglutinin (Triticum aestivum), Alexa647-labelled. Briefly: Alexa647-WGA lectin binding to printed small molecules – biochemical, small-molecule microarray, 635/667 nm fluorescence, artefact control for SMM control-protein annotation, profiling panel (AID 1140).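 Further: score merges 667 nm feature emission with signal to noise over triplicate slides.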 Particulars: WGA-A647 binding, 635 nm fluorescence, higher = more signal.
Test [17] concerns the target Luciferin 4-monooxygenase (Photinus pyralis) (UniProt P08659). In words: inhibition of purified Photinus pyralis luciferase – biochemical, luminescence, purified enzyme, 2006 set, primary screen (AID 1141).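 Further: cell-free assay with purified firefly luciferase at 100 ng per well in PBS; test concentration not given here.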 Particulars: purified firefly luciferase, SteadyGlo luminescence, 30 min; higher = more signal, called active from +8 up or from −8 down.

Follistatin (Homo sapiens), sequence (P19883 whole entry, looked up): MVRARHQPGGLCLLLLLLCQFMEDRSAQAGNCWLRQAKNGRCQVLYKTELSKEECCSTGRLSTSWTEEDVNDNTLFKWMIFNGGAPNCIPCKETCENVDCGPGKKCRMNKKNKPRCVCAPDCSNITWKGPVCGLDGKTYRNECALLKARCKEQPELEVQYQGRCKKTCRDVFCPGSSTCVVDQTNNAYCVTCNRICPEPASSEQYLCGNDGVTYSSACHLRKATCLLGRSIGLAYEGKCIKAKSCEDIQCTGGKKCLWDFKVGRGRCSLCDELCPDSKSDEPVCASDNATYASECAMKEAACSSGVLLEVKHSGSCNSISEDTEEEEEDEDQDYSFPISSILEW
Luciferin 4-monooxygenase (Photinus pyralis), sequence (P08659 whole entry, looked up): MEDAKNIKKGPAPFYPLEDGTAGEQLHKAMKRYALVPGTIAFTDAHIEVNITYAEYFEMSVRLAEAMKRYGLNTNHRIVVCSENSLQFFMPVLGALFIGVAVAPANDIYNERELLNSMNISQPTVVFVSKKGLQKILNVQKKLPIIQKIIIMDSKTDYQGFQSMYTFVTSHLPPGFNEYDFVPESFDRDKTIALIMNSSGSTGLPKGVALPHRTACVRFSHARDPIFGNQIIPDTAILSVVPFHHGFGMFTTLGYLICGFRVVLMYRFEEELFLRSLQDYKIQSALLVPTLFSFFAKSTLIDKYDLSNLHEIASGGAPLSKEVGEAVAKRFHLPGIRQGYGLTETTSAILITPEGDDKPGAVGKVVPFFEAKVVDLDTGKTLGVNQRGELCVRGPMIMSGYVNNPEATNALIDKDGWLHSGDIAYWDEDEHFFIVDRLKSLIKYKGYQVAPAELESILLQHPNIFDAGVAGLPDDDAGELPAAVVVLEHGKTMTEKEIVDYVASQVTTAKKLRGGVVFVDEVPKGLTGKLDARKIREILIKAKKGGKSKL

For `CC(C)C(=C=CC[C@H](O)c1ccc(OCCO)cc1)C[C@H](O)c1ccccn1`, the composite z-score was 0.449 with Albumin (Bos taurus); -0.0044 in [2]; -0.13 in test [3]; 0.513 in [4]; 0.619 in [5]; 0.864 in test [6]. Moreover, the composite z-score in the test on Sam68 (KHDRBS1) was 1.19; in test [7], -0.237; in [8], -0.057; in [9] it was 0.923; in test [10], 0.955; in test [11], 0.104. For the same compound, the composite z-score in [12] was 0.3; in test [13] it was 0.135; in [14], -0.139; with Lefty1 it was 0.334; in test [16] it was 0.0804. Besides, the composite Z-score in test [1] is 0.168 (inactive). Besides, the z-score in [15] is 1.51; in test [17], -2.27 (inactive).
For the compound `CC=CC(O)C1C=CC2C(=O)N(c3ccccc3)C(=O)C2N1Nc1ccccc1F` (stereo not given), the composite z-score with Albumin (Bos taurus) came to 0.245; in test [2] it was 0.541; in test [3] it was 0.468; in [4], 0.74; in test [5], 2.08; in test [6], 0.412. Besides, the composite z-score in the test on Sam68 (KHDRBS1) turned out to be 0.338; in [7] it was 0.295; in test [8] it was 0.0905; in test [9], 0.817; in [10] it was 0.217; in [11], 0.451. The composite z-score in [12] was -1.06; in test [13], 0.0954; in test [14] it was -0.189; in the test on Lefty1, -0.844; in test [16], 0.0224. The composite Z-score in test [1] was 1.48 (inactive). Further, the figures for the z-score in test [15] and in test [17] were -1.05 and 0.597 (inactive), respectively.
For `COC(=O)[C@@]1(Cc2ccccc2N=[N+]=[N-])N=C(c2ccc(OCCCO)cc2)O[C@H]1c1ccccc1N=[N+]=[N-]`, the composite z-score with Albumin (Bos taurus) is -0.908; in [2], 0.149; in test [3], 0.0977; in test [4] it was 0.355; in test [5] it was 1.44; in test [6], 0.494. Also, the composite z-score with Sam68 (KHDRBS1) stood at 0.996; in test [7], 0.456; in [8] it was 0.851; in test [9], 1.08; in test [10] it was 1.14; in [11], 0.909. For the same compound, the composite z-score is 0.605 in test [12]; 1.27 in test [13]; 0.933 in test [14]; 0.119 with Lefty1; 0.767 in test [16]. The composite Z-score in test [1] is 0.332 (inactive). Also, the z-score in test [15] was 2.85; in test [17], -5.01 (inactive).
As for `COC(=O)c1c(CC[C@@H](CO)NC(=O)N2CCC[C@H]2Cn2cc(Cc3ccccc3)nn2)oc(C(C)=O)c1C(=O)OC`, the composite z-score in the test with Albumin (Bos taurus) is 0.0832; in [2] it was 0.233; in test [3], -0.133; in test [4], 0.643; in test [5], 1.33; in test [6] it was 0.381. Moreover, the composite z-score is 0.694 in the test with Sam68 (KHDRBS1); 0.668 in [7]; 0.488 in test [8]; -0.0636 in test [9]; 0.485 in [10]; 0.397 in [11]. For the same compound, the composite z-score is -0.522 in test [12]; 0.613 in test [13]; 0.147 in test [14]; 0.824 with Lefty1; 0.541 in [16]. Further, the composite Z-score in test [1] is -0.413 (inactive). Also, the z-score in [15] is -0.58; in test [17] it was 1.15 (inactive).
For `COCCOC(=O)N1C(=O)[C@@]2(c3cc(C#CC4=CCCCC4)ccc31)[C@H](c1ccc(OCCO)cc1)N1[C@H](c3ccccc3)[C@H](c3ccccc3)OC(=O)[C@H]1[C@@H]2C(=O)N1CCN(c2ncccn2)CC1`, the composite z-score with Albumin (Bos taurus) was 0.737; in test [2] it was 0.0596; in [3] it was -0.158; in [4], 0.425; in test [5], 0.477; in test [6], 0.677. Besides, the composite z-score in the test with Sam68 (KHDRBS1) turned out to be 1.31; in [7], 0.48; in [8] it was 0.713; in test [9], 0.433; in [10] it was 1.15; in test [11] it was 0.067. Further, the composite z-score stood at 0.574 in test [12]; 1.29 in test [13]; 0.692 in [14]; 0.853 in the test with Lefty1; 0.5 in test [16]. The composite Z-score in test [1] was -0.648 (inactive). Besides, the z-score in [15] was -1.27; in test [17] it was -2.01 (inactive).
With `[N-]=[N+]=Nc1ccccc1C[C@]1(C(=O)N2CCOCC2)N=C(c2ccc(OCCCO)cc2)O[C@H]1c1ccccc1`, the composite z-score was 0.806 in the test with Albumin (Bos taurus); -0.0902 in [2]; -0.204 in [3]; 0.627 in test [4]; 1.99 in [5]; 0.221 in [6]. Also, the composite z-score worked out at 1.36 in the test on Sam68 (KHDRBS1); 0.764 in test [7]; 1.15 in test [8]; 2.06 in test [9]; 1.21 in [10]; 0.3 in test [11]. In addition, the composite z-score in [12] stood at 0.905; in test [13], 1.42; in [14], 1.81; in the test on Lefty1, 0.435; in [16] it was 1.2. Moreover, in [1], the composite Z-score was 0.339 (inactive). The z-score is 2.81 in test [15] and -2.31 (inactive) in test [17].

For the origin of these results see PubChem BioAssay.
